# Data published in ChEMBL document CHEMBL2218924, “A broad activity screen in support of a chemogenomic map for kinase signalling research and drug discovery” (Biochem J, 2013).
# Molecular target: T1, Serine/threonine-protein kinase Sgk2 (Homo sapiens) (UniProt Q9HBY8)
# T1 sequence (whole entry): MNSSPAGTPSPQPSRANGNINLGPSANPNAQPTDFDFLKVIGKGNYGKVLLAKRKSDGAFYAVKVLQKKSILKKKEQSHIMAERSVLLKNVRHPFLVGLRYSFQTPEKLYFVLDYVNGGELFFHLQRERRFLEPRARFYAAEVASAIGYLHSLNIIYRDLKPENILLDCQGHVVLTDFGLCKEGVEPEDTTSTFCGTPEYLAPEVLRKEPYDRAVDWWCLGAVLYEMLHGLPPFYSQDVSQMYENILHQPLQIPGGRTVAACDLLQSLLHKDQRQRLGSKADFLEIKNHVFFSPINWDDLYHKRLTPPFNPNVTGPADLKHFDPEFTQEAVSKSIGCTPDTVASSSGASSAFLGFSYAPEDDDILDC
# Conditions: at 1 µM
row,Compound,residual activity
1,CCOC(=O)c1c(C)[nH]c(/C=C2\C(=O)Nc3ccccc32)c1C,82%
2,NC(=O)c1ccc(-c2nc(-c3ccc4c(c3)OCCO4)c(-c3ccccn3)[nH]2)cc1,97%
3,O=C(O)/C=C/c1cc(Br)c(Br)c(Br)c1Br,83%
4,COc1ccc(-c2cnc3c(-c4ccsc4)cnn3c2)cc1,97%
5,NC(=O)c1cccc(-c2cc(Nc3ccc(OC(F)(F)F)cc3)ncn2)c1,92%
6,Cn1sc(=O)n(Cc2ccccc2)c1=O,91%
7,COc1cc2ncnc(Nc3cccc(Cl)c3)c2cc1OC,77%
8,CC(C)(C)c1nc2c3ccc(F)cc3c3c(=O)[nH]ccc3c2[nH]1,63%
9,O=C1Cc2c([nH]c3ccc([N+](=O)[O-])cc23)-c2ccccc2N1,65%
10,O=C(c1ccccc1)c1ccc(N2CCOCC2)cc1O,134%
11,O=C1Cc2c([nH]c3ccc(Br)cc23)-c2ccccc2N1,99%
12,CCCCc1c(-c2ccc(O)cc2)[nH]c2nccnc12,92%
13,CC(C)[C@H](CO)Nc1nc(Nc2cc(N)cc(Cl)c2)c2ncn(C(C)C)c2n1,95%
14,NCCNc1ncc(C(N)=O)c(Nc2cccc(C(F)(F)F)c2)n1,82%
15,O=C(Nc1nc2ccccc2n1CCN1CCOCC1)c1cccc([N+](=O)[O-])c1,108%
16,N#C/C(=C\c1ccc(O)c(O)c1)C(=O)NCc1ccccc1,61%
